Consider nine compounds from PubChem BioAssay (NCATS).

In experiment [1] the target is Tumor necrosis factor (Homo sapiens) (UniProt P01375). In words: qHTS assay to identify small molecules that stimulate Tumor Necrosis Factor-alpha (TNF-alpha) secretion (AID 651757; active = well fitted curve in the direction sought with a large enough effect in the signal ratio; the % refers to the signal ratio; also: 0% is about no effect). An outline of the steps: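 Using 3000 THP-1 cells per well, compounds and controls were applied for 17 hrs at 37 C. Detection followed with two labeled anti-TNF-alpha antibodies (cryptate donor, XL665 acceptor) for 3 hr at room temperature, measured by TR-FRET.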

Experiment [2] in a line: qHTS assay for environmental chemicals that activate the Aryl hydrocarbon Receptor (AhR) signaling pathway (AID 651777). Also: % of control where 0% means no effect; nearly all actives have a fitted effect of over 15% in size. The following applies: 1A2-DRE human hepatoma cells, luciferase, 24 h; stronger effect = higher value. An outline of the steps: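 Following a 24 hr incubation with test chemicals at 37 C and 5% CO2, 1A2-DRE human hepatoma cells received One-Glo reagent; after 30 min at room temperature, luciferase output reflected CYP1A2 induction via AhR.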

Experiment [3] has as its target Peroxisome proliferator-activated receptor alpha (Homo sapiens) (UniProt Q07869). In words: qHTS assay for small molecule agonists of the peroxisome proliferator-activated receptor alpha (PPARalpha) signaling pathway (AID 651778). Also: % of control where 0% means no effect. To be noted: PathHunter PPARalpha complementation, chemiluminescence, 6 h; max response: stronger effect = higher value. A digest of the protocol: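 Cells plated at 2,000/well and held overnight at 37 C, 5% CO2, then compound added by pin tool for 6 hr; after PathHunter detection reagent and 60 min at room temperature, chemiluminescence from enzyme complementation was read.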
(In general: Quantitative high-throughput screening tests each substance at several concentrations.)

The target in experiment [4] is Nuclear receptor ROR-gamma (Homo sapiens) (UniProt P51449). In words: qHTS assay for small molecule antagonists of the retinoid-related orphan receptor gamma (ROR-gamma) signaling pathway (AID 651802).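 Also: luciferase reporter luminescence driven by ROR response element; series mostly up to about 92 µM; % is scaled to controls: 0 for no effect and ±100 for the full control effect; nearly all actives have a fitted effect of over 60% in size.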 An outline of the steps: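 Doxycycline-induced reporter activity in engineered CHO cells (TET-inducible ROR, RORE-LUC) was measured by luminescence after 16hr compound exposure at 37C.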

A short description of experiment [5]: qHTS assay for small molecule agonists of the antioxidant response element (ARE) signaling pathway measured by Nrf2-dependant transcriptional activity (AID 720636; active = well fitted curve in the direction sought with a large enough effect in the repeat runs; an effect the other way counts as inactive or inconclusive;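 also: HepG2 cells with an ARE-driven luciferase reporter; % of control where 0% means no effect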). An outline of the steps:
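ONE-Glo luminescence, read 30 min after reagent addition at room temperature, reflected ARE reporter activity in HepG2 cells that had been incubated with compound for 16 hr at 37 C in 1% dialyzed FBS.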

Experiment [6] in a line: qHTS assay for small molecule antagonists of the retinoid-related orphan receptor gamma (ROR-gamma) signaling pathway - cell viability counter screen (AID 720652; active = well fitted curve in the direction sought with a large enough effect in the repeat runs; an effect the other way counts as inactive or inconclusive;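 also: series mostly up to about 92 µM; compound exposure lasted 16 hr before ATP read; % is scaled to controls: 0 for no effect and ±100 for the full control effect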). A digest of the protocol: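 ATP-based viability readout in the ROR-gamma reporter CHO cells after 16 hr compound exposure under doxycycline induction.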
Experiment [7] can be described thus: qHTS assay for small molecule agonists of the antioxidant response element (ARE) signaling pathway measured by Nrf2-dependant transcriptional activity - cell viability counter screen (AID 720653; active = well fitted curve in the direction sought with a large enough effect in the repeat runs; an effect the other way counts as inactive or inconclusive; also: % is scaled to controls: 0 for no effect and ±100 for the full control effect). To be noted: ARE-bla HepG2 viability, CellTiter-Glo ATP luminescence, 16 h; stronger effect = lower value. An outline of the steps:
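ARE-bla HepG2 cells (2,000/well) rested 5 hrs at 37C/5% CO2, then exposed to compounds in DMSO for 16 hrs. Viability was read in the same wells as intracellular ATP by luminescence, 30 min at room temperature after reagent addition.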

A short description of experiment [8]: qHTS Assay for Identifying Gametocytocidal Compounds (AID 743244). Also: potency is read from the fitted curve at half-maximal effect.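 As to max response: % is scaled to controls: 0 for no effect and ±100 for the full control effect; actives lower the fluorescent signal which means gametocytes are killed.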 To be noted: P. falciparum 3D7 stage III-V gametocytes, alamarBlue, 72 h; max response: stronger effect = lower value. An outline of the steps: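 Stage III–V gametocytes of P. falciparum 3D7 were seeded at 20,000 cells/well onto pre-dispensed compounds. After 72 h, 37 °C, 5% CO2, alamarBlue was added for another 24 h.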

A short description of experiment [9]: qHTS assay for cell viability of HEK293 cells (AID 743288). Also: % is scaled to controls: 0 for no effect and ±100 for the full control effect; nearly all actives have a fitted effect of over 50% in size. To be noted: ATP luminescence (CellTiter-Glo), 18 h, stronger effect = lower value. A digest of the protocol:
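Readout is luciferase-coupled ATP content (CellTiter-Glo luminescence, 30 min room temperature) as a measure of metabolically competent cells. Parental HEK293 cells were plated 5 h or more before compound addition, then treated 18 h at 37 C.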

Experiment [10] can be described thus: qHTS assay for cell viability of the p53RE-bla HCT-116 cell line (AID 743292). Also: % is scaled to controls: 0 for no effect and ±100 for the full control effect; nearly all actives have a fitted effect of over 55% in size. A digest of the protocol: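 After plating at 4,000 cells per well and a 5 h rest at 37 C, HCT-116 cells carrying p53RE-bla received test chemicals in DMSO. Sixteen hours later at 37 C, CellTiter-Glo was added and luminescence recorded following 30 min at room temperature.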
Experiment [11] has as its target Tyrosine-protein kinase Yes (Homo sapiens) (UniProt P07947). In words: qHTS for small molecule inhibitors of Yes1 kinase: Primary Screen (AID 686947).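 Also: plate controls were DMSO with enzyme for no effect and no-enzyme DMSO wells for full effect; nearly all actives have a fitted effect of over 60% in size.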 An outline of the steps:
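In this qHTS format, inhibition is expressed relative to DMSO controls with enzyme (maximum) and without enzyme (minimum). The 60 min room-temperature reaction uses 0.1 mM ATP, with ADP detected by luminescence.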

A short description of experiment [12]: qHTS for small molecule inhibitors of Yes1 kinase: Counter Assay (AID 686950).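 Also: no kinase present so only ADP-Glo detection of a fixed ADP amount is tested; luminescence from ADP-Glo reporting ADP in a fixed ATP and ADP mixture; series mostly up to about 77 µM; 0% = DMSO wells with ATP plus ADP and -100% = ATP-only wells without ADP.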 A digest of the protocol: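 Measuring interference with ADP-Glo, the assay ran 60 min at room temperature on an ATP/ADP mix lacking enzyme. Values were normalized to ATP-plus-ADP (maximum) and ATP-only (minimum) DMSO controls.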
Experiment [13] is described as follows: qHTS assay to identify small molecules that stimulate interleukin-8 (IL-8) secretion (AID 651758; active = well fitted activation curve with a large enough effect in the signal ratio; the % refers to the signal ratio; also: potency is read from the fitted curve at half-maximal effect; as to activation: 0% is about no effect). An outline of the steps: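 Quantitative HTS in THP-1 monocytic cells at 2000 cells per well, with 16 hrs compound incubation at 37 C. IL-8 in the medium was then quantified by HTRF immunoassay, read after 1-3 hrs at room temperature.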
A short description of experiment [14]: qHTS assay for small molecule disruptors of the mitochondrial membrane potential - 1 hr assay (AID 651754; calls by dose curve; also: % is scaled to controls: 0 for no effect and ±100 for the full control effect; nearly all actives have a fitted effect of over 35% in size). An outline of the steps:
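In this qHTS format, a 1 hr compound treatment of HepG2 cells precedes Mito-MPS staining, and membrane potential is judged from aggregate (red) against monomer (green) fluorescence intensity.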

Experiment [15] can be described thus: qHTS assay for small molecule disruptors of the mitochondrial membrane potential - 5 hr assay (AID 651755; calls by dose curve; also: % is scaled to controls: 0 for no effect and ±100 for the full control effect; nearly all actives have a fitted effect of over 40% in size). An outline of the steps: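 Seed HepG2 overnight, add compound, incubate 5 hr at 37C and 5% CO2, stain 30 min with Mito-MPS, then measure monomer (490/535 nm) and aggregate (540/590 nm) fluorescence.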

Several values for one entry are separate records, joined by “and”; a condition that tells them apart may be missing. Identical values can stand only once. A number with no mark means an inactive call. Inconclusive results are not listed. Activity calls are given as the source filed them. Unless noted, calls follow the shape of the dose curve; as a rule, active = well fitted curve in the direction sought with a large enough effect; inconclusive = small, poorly fitted or top-dose-only effect, or another doubt; inactive = no such curve, though single readings can be large; an effect the other way counts as inactive or inconclusive. *1 amine or outer side, *2 acyl side, *3 side chain or, on linkers, in order; H or OH if unused. Where a SMILES comes first, the peptide text is derived from it. Bridges are numbered along the chain shown (N, C = ends). Roman numbers before positions name the chains, in order. [ ]: non-standard residue; d: D form. ξ: configuration not given here. Actinocin(9to1) = Cc1c2oc3c(C)ccc(C(=O)[*:1])c3nc-2c(C(=O)[*:2])c(N)c1=O; ξNMeV = CNC(C(=O)O)C(C)C; ξV = CC(C)C(N)C(=O)O; Sar = CNCC(=O)O

Sequence of Tyrosine-protein kinase Yes (Homo sapiens) (P07947 whole entry, looked up): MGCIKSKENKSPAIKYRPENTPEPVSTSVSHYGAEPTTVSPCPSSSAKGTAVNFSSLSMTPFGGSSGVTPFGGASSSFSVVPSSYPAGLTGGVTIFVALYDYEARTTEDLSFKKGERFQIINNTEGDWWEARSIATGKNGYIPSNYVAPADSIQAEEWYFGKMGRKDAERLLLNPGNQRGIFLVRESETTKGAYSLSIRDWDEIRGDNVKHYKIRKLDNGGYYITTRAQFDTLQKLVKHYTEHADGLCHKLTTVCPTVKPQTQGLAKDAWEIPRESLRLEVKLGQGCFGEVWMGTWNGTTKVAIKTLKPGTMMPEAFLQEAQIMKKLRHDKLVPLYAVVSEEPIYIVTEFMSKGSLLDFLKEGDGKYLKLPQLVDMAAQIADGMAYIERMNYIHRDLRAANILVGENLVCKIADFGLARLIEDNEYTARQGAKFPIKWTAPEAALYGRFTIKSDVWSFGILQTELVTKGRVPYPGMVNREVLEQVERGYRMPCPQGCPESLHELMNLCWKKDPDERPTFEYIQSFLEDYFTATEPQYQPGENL
Sequence of Tumor necrosis factor (Homo sapiens) (P01375 whole entry, looked up): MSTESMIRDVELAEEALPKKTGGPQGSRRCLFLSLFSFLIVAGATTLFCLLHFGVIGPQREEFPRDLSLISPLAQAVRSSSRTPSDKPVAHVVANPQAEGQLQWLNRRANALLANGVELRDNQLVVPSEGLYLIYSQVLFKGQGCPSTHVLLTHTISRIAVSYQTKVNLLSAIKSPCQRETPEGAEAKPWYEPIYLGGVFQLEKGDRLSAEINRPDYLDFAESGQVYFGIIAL
Sequence of Nuclear receptor ROR-gamma (Homo sapiens) (P51449 whole entry, looked up): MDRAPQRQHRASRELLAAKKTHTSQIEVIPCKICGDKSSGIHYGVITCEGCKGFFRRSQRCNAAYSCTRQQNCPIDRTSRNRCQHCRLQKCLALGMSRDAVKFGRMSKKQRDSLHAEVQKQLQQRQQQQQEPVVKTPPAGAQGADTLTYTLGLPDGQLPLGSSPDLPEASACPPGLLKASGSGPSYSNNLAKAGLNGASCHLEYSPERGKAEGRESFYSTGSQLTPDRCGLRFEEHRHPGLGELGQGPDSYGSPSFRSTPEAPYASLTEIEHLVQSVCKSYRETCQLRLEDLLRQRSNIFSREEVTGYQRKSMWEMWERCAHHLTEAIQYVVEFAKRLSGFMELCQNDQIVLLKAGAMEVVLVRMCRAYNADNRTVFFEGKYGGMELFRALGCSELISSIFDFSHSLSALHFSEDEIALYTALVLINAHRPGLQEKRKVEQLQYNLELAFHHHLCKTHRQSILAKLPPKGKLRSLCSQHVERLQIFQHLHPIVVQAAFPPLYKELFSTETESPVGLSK
Sequence of Peroxisome proliferator-activated receptor alpha (Homo sapiens) (Q07869 whole entry, looked up): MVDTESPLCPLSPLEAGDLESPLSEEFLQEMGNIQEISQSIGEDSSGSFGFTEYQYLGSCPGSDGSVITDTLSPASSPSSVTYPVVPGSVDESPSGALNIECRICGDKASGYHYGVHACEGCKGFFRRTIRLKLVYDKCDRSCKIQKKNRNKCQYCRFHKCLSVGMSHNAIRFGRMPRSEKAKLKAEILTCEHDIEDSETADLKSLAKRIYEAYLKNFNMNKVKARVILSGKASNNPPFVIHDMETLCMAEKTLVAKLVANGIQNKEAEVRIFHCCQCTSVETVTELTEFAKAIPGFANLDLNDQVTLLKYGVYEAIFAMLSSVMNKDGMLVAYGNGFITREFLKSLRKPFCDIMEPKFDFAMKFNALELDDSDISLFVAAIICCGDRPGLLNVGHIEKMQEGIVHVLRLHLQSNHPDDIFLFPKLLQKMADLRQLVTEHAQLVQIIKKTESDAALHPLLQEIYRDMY

`CCCCCCCC(=O)O`: the compound was classed as inactive in [1], in experiment [4], in experiment [5], in experiment [6] and in [10]. Moreover, in [2], the activation is 0.292% and -0.546%. Also, the max response was -0.533% and 5% in experiment [3]; 3.78% and 1.59% in experiment [7]; 10% in experiment [8]; -4.48% and -6.78% in experiment [9].
As for `O=C(O)CC/C=C\CC[C@H]1[C@@H](N2CCCCC2)[C@@H](O)C[C@@H]1OCc1ccc(-c2ccccc2)cc1`, the Potency result in experiment [11] was “inactive”. Moreover, the compound was classed as inactive in experiment [12]. Further, in experiment [8], the max response was 3.93%.
`O=C(O)CCC(=O)C(=O)O`: the outcome in [1], in experiment [4], in experiment [5], in [6] and in experiment [10] was inactive. In [13], the Potency entry is “inactive”. Also, the activation in experiment [2] is 0.4%. Further, the max response in experiment [3] is 4.88%; in [7], -1.5%; in experiment [8], 11.5%; in experiment [9], 2.53%.
As to `Cc1ccccc1`, the compound was called inactive in [14], in [15], in experiment [1], in experiment [4], in experiment [5] and in experiment [6]. The compound was classed as inactive in [10]. Further, the activation in experiment [2] is 0.0379% and -2.19%. Besides, the max response in experiment [3] was 0.399% and -0.58%; in [7] it was 6.91% and 8.68%; in experiment [8], 2.65%; in experiment [9], 1.99% and 6.48%.
As for `CCCCC(CC)COC(=O)CC(C(=O)OCC(CC)CCCC)S(=O)(=O)O` (stereo not given), the activation in experiment [2] was 0.833%. The result in experiment [5] and in experiment [10] was inactive. Besides, the max response in experiment [7] was -6.73%; in [8] it was -7.18% and 8.87%; in [9], -6.91%.
Consider `O=c1cc(C2=CC=CC3Sc4ccccc4SC23)oc(N2CCOCC2)c1` (stereo not given), for which the Potency entry in experiment [11] was “inactive”. For the same compound, the compound was classed as inactive in [12]. In [8], the max response is -19.3%.
With `CC1=C(/C=C/C(C)=C/C=C/C(C)=C/CO)C(C)(C)CCC1`, the result in experiment [14], in experiment [1] and in experiment [10] was inactive. Further, in experiment [13], the Potency is 37.6 µM (active). Further, the activation in [2] was 1.25% and 1.27%. In addition, the max response in [3] was -3.78% and -1.63%; in experiment [7], -15.5% and 5.78%; in experiment [8], 11.8%; in experiment [9] it was -9.33% and -12.3%.
With `CNC1CCN(C(Cc2cccc(-c3ccncc3)c2)C(=O)c2sc3c(F)ccc(F)c3c2Cl)CC1` (stereo not given), the Potency result in [11] was “inactive”. The compound was classed as inactive in [12]. The Potency in experiment [8] was 9.35 µM (active).
With `Cc1c2oc3c(C)ccc(C(=O)N[C@@H]4C(=O)NC(C(C)C)C(=O)N5CCC[C@H]5C(=O)N(C)CC(=O)N(C)C(C(C)C)C(=O)O[C@@H]4C)c3nc-2c(C(=O)N[C@@H]2C(=O)NC(C(C)C)C(=O)N3CCC[C@H]3C(=O)N(C)CC(=O)N(C)C(C(C)C)C(=O)O[C@@H]2C)c(N)c1=O` (stereo not given in full) (I: T[ξV]P[Sar][ξNMeV] / II: T[ξV]P[Sar][ξNMeV]; ester I:1-I:C, II:1-II:C; linker I:N-II:N via Actinocin(9to1)), the Potency entry in [11] was “inactive”. Further, the compound was called inactive in [12]. Also, the Potency in experiment [8] is 0.0132 µM (active).
